The list is not random: actives were taken first. Their share in the collection is about 19%.
TDP1 cell noCPT = qHTS for Inhibitors of human tyrosyl-DNA phosphodiesterase 1 (TDP1): qHTS in cells in absence of CPT; 420,000 tested, 15% active; DT40 Tdp1-/- hTDP1 cells, no CPT, ATP luminescence, 48 h; Potency, µM (series often up to 46.2 µM), inactives show top-dose activity change, negative = growth inhibition, most hits filed as inhibitors; AID 686978, 2013; also: nearly all actives have a fitted effect of over 55% in size
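Camptothecin absent (DMSO only). Human TDP1-complemented DT40 knockout cells, 400 cells/well, 37 °C for minimum 48 hr; ATP measured via CellTiter-Glo, 30 min dark incubation, luminescence.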
HT1080 IDH1KD tx = kills HT-1080 cells with IDH1 knockdown; HT-1080 IDH1 knockdown viability, ATP luminescence, 48 h; Potency, µM (series often up to 46.1 µM), inactives show at the highest dose activity, negative = toxicity, actives largely listed as cytotoxic; 360,000 tested, 2% active; AID 686971;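 also: 0% = DMSO wells and -100% = cell-free medium wells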
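Luminescent ATP read-out (CellTiter-Glo, 10 min at room temperature) after 48 h compound exposure at 37 °C gave viability of IDH1-knockdown HT-1080 cells. Activity was normalised to DMSO and cell-free wells, then fitted as concentration-response curves.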
KB-3-1 cytotox = KB-3-1 parental cell cytotoxicity; KB-3-1 viability, CellTiter-Glo ATP luminescence, 72 h; Potency, µM (doses to about 46.1 µM), usual class: cytotoxic; AID 1347075; 400,000 tested, 1.4% active; also: nearly all actives have a fitted effect of over 60% in size
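Parental KB-3-1 adenocarcinoma cells in phenol-red-free DMEM with 10% FBS were pin-treated with compounds at several concentrations, incubated 72 h at 37 °C, and viability read by CellTiter-Glo luminescence; concentration-effect curves were fitted after normalization.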
HT1080NT lethal = kills 2HG-producing HT-1080-NT fibrosarcoma cells; HT-1080-NT fibrosarcoma viability, CellTiter-Glo ATP luminescence, 48 h; Potency, µM (highest dose often 46.1 µM), for inactives: at the highest dose activity, negative = less viability, usual class: cytotoxic; 360,000 tested, 1.6% active;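 also: NT is the 2HG producing partner of a matched IDH1 knockdown line; 0% = DMSO-treated cells and -100% = media-only wells without cells; nearly all actives have a fitted effect of over 55% in size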
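Read-out is CellTiter-Glo luminescence after 10 minutes at room temperature, following 48 hours' compound treatment of HT-1080-NT cells (750 cells/well, RPMI, 5% FBS, 37 degrees C).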
KB-V1 MDR tox = KB-V1 MDR subline cytotoxicity. AID 1347076. KB-V1 MDR cells viability, CellTiter-Glo, 72 h. 400,000 tested, 3.4% active. Potency, µM (highest dose often 46.1 µM), usual class: cytotoxic; also: nearly all actives have a fitted effect of over 60% in size
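Compound-treated KB-V1 multidrug-resistant cells, 72 h, 37 degrees C; viability by CellTiter-Glo. Fitted qHTS curves give the values.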
TDP1 cell CPT = DT40-hTDP1 cell growth loss with CPT; 420,000 tested, 12% active; AID 686979; Potency, µM (titrated, usually from 46.2 µM), for inactives: top-dose activity change, negative = growth inhibition, actives largely listed as inhibitors; chicken DT40 Tdp1-/-;hTDP1 cells + 20 nM CPT, ATP luminescence, 48 h; also: nearly all actives have a fitted effect of over 55% in size
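Chicken DT40 Tdp1-/- cells stably complemented with human TDP1 were seeded at 400 cells/well in medium containing 20 nM camptothecin, exposed to pin-transferred compounds, and grown at 37 °C for at least 48 hr. Viability was read as ATP luminescence.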
An asterisk follows results filed as active; [ ] = another dose, or the depositor's remark. Calls follow the shape of the dose curve; as a rule, active = well fitted curve in the direction sought with a large enough effect; inconclusive = small, poorly fitted or top-dose-only effect, or another doubt; inactive = no such curve, though single readings can be large; an effect the other way counts as inactive or inconclusive. Unless noted, % is scaled to controls: 0 for no effect and ±100 for the full control effect; potency is read from the fitted curve at half-maximal effect.

COc1cccc(C(O)C2OC(=O)c3ccccc32)c1OC (configuration not stated) was read as TDP1 cell noCPT 9.2µM*, HT1080 IDH1KD tx -2%, KB-3-1 cytotox inactive, HT1080NT lethal 20%, KB-V1 MDR tox inactive and TDP1 cell CPT 4%.
Screening Cc1ccccc1Cn1c(C)nc2ccc([N+](=O)[O-])cc2c1=O returned TDP1 cell noCPT -25%, HT1080 IDH1KD tx 0%, KB-3-1 cytotox inactive, HT1080NT lethal -16%, KB-V1 MDR tox inactive and TDP1 cell CPT -12%.
Cc1cc(F)ccc1NC(=O)c1sc2nc(-c3cccs3)ccc2c1N was read as TDP1 cell noCPT inconclusive, KB-3-1 cytotox inactive, KB-V1 MDR tox inactive and TDP1 cell CPT inconclusive.
For CCn1c2ccccc2c2cc(/C=N/NC(=O)c3ccccc3C)ccc21 the results were TDP1 cell noCPT 2.6µM*, HT1080 IDH1KD tx 21µM*, KB-3-1 cytotox 21µM*, HT1080NT lethal 15µM*, KB-V1 MDR tox 5.2µM* and TDP1 cell CPT 2.6µM*.
`O=C(CCN1C(=O)c2ccccc2C1=O)N1CCC(c2ccccc2)C1` (configuration not stated) gave TDP1 cell noCPT -8%, HT1080 IDH1KD tx 7%, KB-3-1 cytotox inactive, HT1080NT lethal 8%, KB-V1 MDR tox inconclusive and TDP1 cell CPT -6%.
`Cc1c(/C=C/c2ccnc3ccccc23)ccc(N(C)C)c1C` gave TDP1 cell noCPT 11µM*, KB-3-1 cytotox inconclusive, KB-V1 MDR tox inactive and TDP1 cell CPT inconclusive.
Screening N#Cc1ccccc1OCCCN1CCC(Cc2ccccc2)CC1 returned TDP1 cell noCPT 16µM*, HT1080 IDH1KD tx inconclusive, KB-3-1 cytotox inactive, HT1080NT lethal -26%, KB-V1 MDR tox inactive and TDP1 cell CPT inconclusive.
Screening CCc1ccccc1NC(=O)N1CCc2ccccc2C1 returned TDP1 cell noCPT 19%, HT1080 IDH1KD tx 19%, KB-3-1 cytotox inactive, HT1080NT lethal 20%, KB-V1 MDR tox inactive and TDP1 cell CPT 20%.
Screening CCOC(=O)[C@H]1[C@H]2COc3ccc(C)cc3[C@@H]2N2C(=O)c3ccc(Cl)cc3NC(=O)[C@@]12C returned TDP1 cell noCPT inconclusive, HT1080 IDH1KD tx -5%, KB-3-1 cytotox inactive, HT1080NT lethal 2%, KB-V1 MDR tox inactive and TDP1 cell CPT inconclusive.
For Cc1ccc(NC(=S)N2CCN(CCN3C(=O)c4cccc5cccc(c45)C3=O)CC2)cc1 the results were TDP1 cell noCPT inconclusive, HT1080 IDH1KD tx -3%, KB-3-1 cytotox inactive, HT1080NT lethal -19%, KB-V1 MDR tox 15µM* and TDP1 cell CPT inconclusive.
For Cc1cc(N/N=C/c2ccccc2[N+](=O)[O-])nc(-n2nc(C)cc2C)n1 the results were TDP1 cell noCPT 0.92µM*, HT1080 IDH1KD tx -28%, KB-3-1 cytotox inconclusive, HT1080NT lethal inconclusive, KB-V1 MDR tox inconclusive and TDP1 cell CPT 1.2µM*.
`CCOC1=C2CN(S(=O)(=O)c3ccc(C)cc3)[C@H](c3ccccc3)C[C@@H]2N(S(=O)(=O)c2ccccc2)[C@H](c2ccccc2)C1` gave TDP1 cell noCPT -28%, HT1080 IDH1KD tx 15%, KB-3-1 cytotox inactive, HT1080NT lethal 10%, KB-V1 MDR tox inactive and TDP1 cell CPT -18%.
Screening CCOc1ccccc1CNC(=O)C1CCN(S(=O)(=O)c2c(C)noc2/C=C/c2ccc(C)cc2)CC1 returned TDP1 cell noCPT -28% and TDP1 cell CPT inconclusive.
For Cc1ccc(NC2=C/C(=N\S(=O)(=O)c3cccs3)c3ccccc3C2=O)c(C)c1 the results were TDP1 cell noCPT 2.6µM*, HT1080 IDH1KD tx 6.5µM*, KB-3-1 cytotox 6.5µM*, HT1080NT lethal 7.3µM*, KB-V1 MDR tox 5.2µM* and TDP1 cell CPT 2.6µM*.
Cc1nn(S(=O)(=O)c2ccc(Cl)cc2)c(C)c1S(=O)(=O)N1CCCCCC1 was read as TDP1 cell noCPT -14%, KB-3-1 cytotox inactive, KB-V1 MDR tox inactive and TDP1 cell CPT 1%.
`CC1CCC2(CC1)NC(=O)c1ccccc1O2` (configuration not stated) gave TDP1 cell noCPT inconclusive, HT1080 IDH1KD tx -5%, KB-3-1 cytotox inactive, HT1080NT lethal -1%, KB-V1 MDR tox inactive and TDP1 cell CPT inconclusive.
Cc1ccc(NC(=O)Cn2ncc(Cl)c(Cl)c2=O)cc1S(=O)(=O)N1CCCCC1 was read as TDP1 cell noCPT 3.3µM*, HT1080 IDH1KD tx inconclusive, KB-3-1 cytotox inconclusive, HT1080NT lethal inconclusive, KB-V1 MDR tox inconclusive and TDP1 cell CPT 7.3µM*.
`COc1cccc(Cn2c(=O)n(CC3CCC(C(=O)N4CCCCC4)CC3)c(=O)c3sccc32)c1` (configuration not stated) gave TDP1 cell noCPT inconclusive, KB-3-1 cytotox inactive, KB-V1 MDR tox inactive and TDP1 cell CPT inconclusive.
COc1ccc(C(=O)c2cc([N+](=O)[O-])ccc2N2CCN(C)CC2)cc1 was read as TDP1 cell noCPT 3.3µM*, HT1080 IDH1KD tx 5.2µM*, KB-3-1 cytotox 2.9µM*, HT1080NT lethal 2.6µM*, KB-V1 MDR tox 6.5µM* and TDP1 cell CPT 2.6µM*.
For COc1ccc(/C=C/C(=O)C(C)(C)C)cc1OC the results were TDP1 cell noCPT inconclusive, HT1080 IDH1KD tx -9%, KB-3-1 cytotox inactive, HT1080NT lethal -15%, KB-V1 MDR tox inactive and TDP1 cell CPT -5%.
Screening CC1CCN(c2nc3c(S(=O)(=O)c4ccccc4)nnn3c3ccc(Cl)cc23)CC1 returned TDP1 cell noCPT 18µM*, KB-3-1 cytotox inactive, KB-V1 MDR tox inactive and TDP1 cell CPT 16µM*.
COc1ccc(Nc2nc(-c3cccc([N+](=O)[O-])c3)nc3ccccc23)c(OC)c1 was read as TDP1 cell noCPT 18µM*, HT1080 IDH1KD tx 3%, KB-3-1 cytotox inactive, HT1080NT lethal -3%, KB-V1 MDR tox inactive and TDP1 cell CPT inconclusive.
Screening CCCCNC(=O)C[C@@H]1C[C@@]2(C(=O)OC)CCCCC=C2N(Cc2ccc3c(c2)OCO3)C1=O returned TDP1 cell noCPT inconclusive, HT1080 IDH1KD tx 2%, KB-3-1 cytotox inactive, HT1080NT lethal -4%, KB-V1 MDR tox inconclusive and TDP1 cell CPT inconclusive.
For COc1ccc(S(=O)(=O)N2CCC(C(N)=O)CC2)cc1C(=O)N1CCCCCC1 the results were TDP1 cell noCPT -10%, HT1080 IDH1KD tx 19%, KB-3-1 cytotox inactive, HT1080NT lethal 15%, KB-V1 MDR tox inactive and TDP1 cell CPT 4%.
`OC(CN1CCN(c2ccccn2)CC1)Cn1c2ccc(Cl)cc2c2cc(Cl)ccc21` (configuration not stated) gave TDP1 cell noCPT inconclusive, HT1080 IDH1KD tx 16µM*, KB-3-1 cytotox inconclusive, HT1080NT lethal inconclusive, KB-V1 MDR tox inconclusive and TDP1 cell CPT inconclusive.

Screening results from PubChem.
